According to PubChem BioAssay AID774 (SRMLSC, 2007):
The whole screen tested about 65,000 compounds, of which about 15 (0.02%) were called active.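 Rule for the calls: active = single-dose screening hits from any of four coupled enzyme assays that gave an IC50 when retested across doses; inconclusive = no clear call, values can overlap the other calls; inactive = the rest.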 These entries were drawn from the full list.

experiment: inhibitors of PK/LDH coupling enzymes, profiling panel, artefact control, biochemical, MLSMR library (AID 774); details: coupled PK/LDH NADH assays, four targets; at 10 µM; active compounds read high;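 note: the DPM-DC format reads NADH fluorescence rather than 340 nm absorbance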

inhibition, inactive:
CC(C)[C@H](NC(=O)Nc1ccc(S(N)(=O)=O)cc1)C(=O)O 2%, C/C(N)=C(\C#N)C(=O)NCCc1ccccn1 5%, O=C(Cn1c(=O)sc2ccccc21)Nc1nc2c(s1)CCCC2 5%, c1ccc2c(c1)OCC(c1nn3cnnc3s1)O2 (stereo unspecified) 3%, COc1cccc(-c2cc3nc4c(c(N5CCC6(CC5)OCCO6)n3n2)CCCC4)c1 4%, C=CCc1cccc2cc(C(=O)N3CCN(C(=O)OCC)CC3)c(=O)oc12 4%, CCOC(=O)CC1C(=O)NCCN1C(=O)COc1ccc(Br)cc1C (stereo unspecified) 4%, Cc1nn(-c2ccccc2)c2[nH]c(C(F)(F)F)cc(=O)c12 3%, O=[n+]1c2c(n([O-])c3cc(Br)ccc31)CCC2 5%, CC(C)CCNc1nc(N2CCCC2)c2c(c1C#N)CCN(C)C2 7%, COc1ccc(N2C(=O)CCC(C(=O)Nc3ccccn3)C2c2ccc(OC)c(OC)c2)cc1 (stereo unspecified) 2%, Cc1ccc(S(=O)(=O)c2nc(NCCCn3ccnc3)sc2Cl)cc1 6%, COc1ccc(N(CC(=O)NC(C)(C)C)C(=O)c2ccco2)cc1 1%, CCOC(=O)c1[nH]c2ccccc2c1N=C(C)N(CC)CC 4%, COc1cccc2c(C)c(C(=O)O)[nH]c12 14%, COCCCNC(=O)c1c(F)c(F)c(F)c(F)c1F 5%, O=C(CCn1c(=O)oc2ccccc21)Nc1ccon1 5%, COc1cc(C2C(C(=O)Nc3ccc(F)cc3)=C(C)Nc3nc(CCCO)nn32)cc(OC)c1OC (stereo unspecified) 9%, OCCCN1c2ccccc2Nc2nnc(-c3ccccc3)cc21 2%, C=C1c2cc(CC)ccc2NC(=O)N1c1ccc(C)cc1 4%, CCc1nnc(NC(=O)CCC(=O)O)s1 1%, COc1cc(-c2nnc(Cn3cc(C(F)(F)F)ccc3=O)o2)cc(OC)c1OC 4%, CCOP1(=O)C=C(C(C)(C)C)OC1c1ccc(F)cc1 (stereo unspecified) 5%, CCN(CC)C(=O)CSc1nnc(-c2ccc(S(=O)(=O)NCc3ccccc3Cl)cc2)o1 6%, CCc1c(C)n([O-])c2c([n+]1=O)CCCCC2 4%, Cc1noc(NS(=O)(=O)c2ccc(N3CC(O)=C(c4ccccc4)C3=N)cc2)c1C 4%, Cn1c(NC(=O)c2ccc3c(c2)OCO3)cc(=O)n(C)c1=O 7%, COC(=O)Cc1c(C)c2ccc(OCC(=O)NCc3ccc4c(c3)OCO4)cc2oc1=O 10%, O=C(CSc1nc2ncccc2[nH]1)Nc1ccc2c(c1)OCCO2 1%, CNC(=O)CSc1nnnn1-c1ccc(C)cc1C 2%, CCC(C(=O)Nc1ncccn1)(C(F)(F)F)C(F)(F)F 1%, COc1ccc(C2/C(=C(/O)c3ccccc3)C(=O)C(=O)N2c2ncccn2)cc1OC (stereo unspecified) 1%, O=C(COC(=O)c1ccccc1C(=O)c1ccccc1)c1ccco1 4%, Cc1cc(C)n(C(=O)c2ccc(S(=O)(=O)N3CCCC3)cc2)n1 4%, CC1(C)CCCC2=C1CC1C(=O)N(c3ccccc3)C(=O)C1C2 (stereo unspecified) 6%, Cc1ccc2cccc(O)c2[n+]1[O-] 10%, CCOc1ccccc1-n1c(SCC(=O)N2CCCC2)nnc1-c1ccoc1C 4%, O=C(CN1C(=O)C2C3C=CC(C3)C2C1=O)NCC1COc2ccccc2O1 (stereo unspecified) 8%, Cn1nnnc1SCc1cc(=O)[nH]c2ccccc12 6%, Cc1cc(OCCN2CCCC2)ccc1C(C)C 14%, CC1(C)CC(=O)c2sc(N)nc2C1 3%, CCOC(=O)C1CCN(C(=O)Cn2cc(C#N)c3ccccc32)CC1 5%, COc1ccc(-c2nn(-c3ccccc3)cc2C(=O)Nc2nc(CC(C)=O)ns2)cc1 4%, CCOC(=O)CCCNC(=O)CN1C(=O)NC(CCc2ccccc2)C1=O (stereo unspecified) 5%, Cc1ccc(CCn2c3c(c4ccccc42)CN(C)CC3)cn1 2%, CC(C)C1Cc2c(sc3c2c(=O)n(-c2ccccc2)c2nncn32)CO1 (stereo unspecified) 3%, CN1c2ccccc2-c2nc3ccccc3n2C1c1ccco1 (stereo unspecified) 6%, C=CCn1c(COc2ccccc2)nnc1SCC(=O)NCC(=O)OCC 3%, Cc1cccc(OCC(O)Cn2c(=N)n(CCN3CCOCC3)c3ccccc32)c1 (stereo unspecified) 6%, C/C(=C\c1ccco1)C1Nc2cccc3cccc(c23)N1 10%, Cc1cc(NC(=O)Nc2ccccc2)n(-c2ccccc2)n1 1%, COc1ccc(Br)cc1/C=N/n1c(C)nnc1C 6%, O=C(Nc1ccccc1N1CCN(C(=O)c2ccccc2)CC1)c1ccc2c(c1)OCO2 4%, C=CCNc1nc(C)nc(OC)n1 3%, CCCCC(CC)C(=O)Nc1ccc(Cl)cn1 (stereo unspecified) 5%, CC(=O)c1c(N2CCOCC2)nc(=S)n(-c2cc(C)ccc2C)c1C 5%, CC(C)CCn1c(CN(C)Cc2ccccc2)nc2c1c(=O)n(C)c(=O)n2C 8%, COC(=O)c1ccc(C2CC(=O)Nc3cc(OC)c(OC)cc32)cc1 (stereo unspecified) 9%, CCOc1ccccc1NC(=O)C1CCC(CNc2c(N3CCOCC3)c(=O)c2=O)CC1 (stereo unspecified) 7%, O=C(CSc1ncccn1)NCCc1ccccc1 5%, COc1ccc(OC)c(NC(=O)CN2CCN(C(=O)c3ccco3)CC2)c1 3%, Cc1cccc(C)c1NC(=O)CCCSc1nnc(-c2ccco2)n1-c1ccccc1 3%, CCOC(=O)c1c(C(C#N)C#N)cc(C)nc1C 7%, Cc1cc(C)c(C(=O)CN2C(=O)CCC2=O)cc1C 5%, Oc1c(C(c2ccco2)N2CCC3(CC2)OCCO3)sc2ncnn12 (stereo unspecified) 3%, CCOC(=O)c1cc2cc(-c3c(C(=O)OCC)oc4cc(O)cc(O)c4c3=O)ccc2o1 3%
